Results as given in PubChem BioAssay (NCI).
The panel holds about 83,000 compounds, 20% with a hit somewhere; the sample as a whole holds those more often.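 Step 1: grow cells in 96-well plates. Step 2: add test compound at a single concentration. Step 3: incubate 48 h. Step 4: record percent growth.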 A number with no mark means an inactive call. The source made the active and inactive calls. How the source made its calls: active means growth percent below 10; inactive means the rest.

Assays:
Assay in all cases: NCI-60 one-dose screen, 48 h (100 = growth as untreated, 0 = no growth, -100 = all killed)
Settings in all cases: 10 µM unless noted
DU-145 prostate = system: DU-145 prostate
K-562 leukemia = system: K-562 leukemia
MALME-3M melanoma = system: MALME-3M melanoma
MDA-MB-231 breast = system: MDA-MB-231 breast
RXF 393 renal = system: RXF 393 renal
SF-268 CNS = system: SF-268 CNS
SF-295 CNS = system: SF-295 CNS
SF-539 CNS = system: SF-539 CNS
UACC-257 melanoma = system: UACC-257 melanoma
M14 melanoma = system: M14 melanoma
HCT-15 colon = system: HCT-15 colon
HT29 colon = system: HT29 colon
SNB-75 CNS = system: SNB-75 CNS
SNB-19 CNS = system: SNB-19 CNS
U251 CNS = system: U251 CNS
PC-3 prostate = system: PC-3 prostate
SK-MEL-5 melanoma = system: SK-MEL-5 melanoma
UACC-62 melanoma = system: UACC-62 melanoma
LOX IMVI melanoma = system: LOX IMVI melanoma
SK-MEL-28 melanoma = system: SK-MEL-28 melanoma

## Cc1nc2sc(C(=O)Nc3ccccc3Cl)c(N)c2cc1C(C)O (stereo not given)
DU-145 prostate
  growth: 96.6%
K-562 leukemia
  growth: 22.5%
MALME-3M melanoma
  growth: 88.6%
MDA-MB-231 breast
  growth: 80.9%
RXF 393 renal
  growth: 92.8%
SF-268 CNS
  growth: 86.7%
SF-295 CNS
  growth: 84.3%
SF-539 CNS
  growth: 85.1%
UACC-257 melanoma
  growth: 86.5%
M14 melanoma
  growth: 58.9%
HCT-15 colon
  growth: 61.4%
HT29 colon
  growth: 34.3%
SNB-75 CNS
  growth: 72.8%
SNB-19 CNS
  growth: 83.2%
U251 CNS
  growth: 66.5%
PC-3 prostate
  growth: 83.5%
SK-MEL-5 melanoma
  growth: 80.7%
UACC-62 melanoma
  growth: 68.2%
LOX IMVI melanoma
  growth: 74.5%
SK-MEL-28 melanoma
  growth: 84.7%

## CCOC(=O)C1CCN(S(=O)(=O)/N=C2/NC(=O)NC2=C(Cl)Cl)CC1
DU-145 prostate
  growth: 25.7%
K-562 leukemia
  growth: -15.7% (active)
MALME-3M melanoma
  growth: -60% (active)
MDA-MB-231 breast
  growth: 9.62% (active)
RXF 393 renal
  growth: 83.8%
SF-268 CNS
  growth: 11.2%
SF-295 CNS
  growth: 17.4%
SF-539 CNS
  growth: -4.27% (active)
UACC-257 melanoma
  growth: 19.9%
M14 melanoma
  growth: -22.4% (active)
HCT-15 colon
  growth: -72.6% (active)
HT29 colon
  growth: -61.6% (active)
SNB-75 CNS
  growth: 55.5%
SNB-19 CNS
  growth: 16.8%
U251 CNS
  growth: -86.7% (active)
PC-3 prostate
  growth: 17.7%
SK-MEL-5 melanoma
  growth: 14.1%
UACC-62 melanoma
  growth: -30.6% (active)
LOX IMVI melanoma
  growth: -65% (active)
SK-MEL-28 melanoma
  growth: -8.67% (active)

## Cc1cccc2nc3c(n12)C(=O)C(=O)c1ccccc1-3
DU-145 prostate
  growth: 76.9%
K-562 leukemia
  growth: 28.9%
MALME-3M melanoma
  growth: 64.4%
MDA-MB-231 breast
  growth: 63.9%
RXF 393 renal
  growth: 103%
SF-268 CNS
  growth: 80.8%
SF-295 CNS
  growth: 82.7%
SF-539 CNS
  growth: 69.3%
UACC-257 melanoma
  growth: 49.5%
M14 melanoma
  growth: 67.1%
HCT-15 colon
  growth: 40.8%
HT29 colon
  growth: 78%
SNB-75 CNS
  growth: 136%
SNB-19 CNS
  growth: 61.3%
U251 CNS
  growth: 43%
PC-3 prostate
  growth: 40.2%
SK-MEL-5 melanoma
  growth: 30.2%
UACC-62 melanoma
  growth: -57.4% (active)
LOX IMVI melanoma
  growth: 6.44% (active)
SK-MEL-28 melanoma
  growth: 85.7%

## CCOc1ccccc1C(=O)/C=C/c1cc2ccccc2[nH]c1=O
DU-145 prostate
  growth: -37% (active)
K-562 leukemia
  growth: 5.07% (active)
MALME-3M melanoma
  growth: -39% (active)
MDA-MB-231 breast
  growth: -52.8% (active)
RXF 393 renal
  growth: -69.4% (active)
SF-268 CNS
  growth: -10.8% (active)
SF-295 CNS
  growth: 1.85% (active)
SF-539 CNS
  growth: -29.9% (active)
UACC-257 melanoma
  growth: -9.05% (active)
M14 melanoma
  growth: -20.4% (active)
HCT-15 colon
  growth: -58.9% (active)
HT29 colon
  growth: -44.6% (active)
SNB-75 CNS
  growth: 21%
SNB-19 CNS
  growth: -72.9% (active)
U251 CNS
  growth: -92.2% (active)
PC-3 prostate
  growth: 14.9%
SK-MEL-5 melanoma
  growth: -78.3% (active)
UACC-62 melanoma
  growth: -65.3% (active)
LOX IMVI melanoma
  growth: -81.8% (active)
SK-MEL-28 melanoma
  growth: -3.66% (active)

## O=C(NC[C@H](O)CN1CCc2ccccc2C1)c1cc(NC2COC2)ncn1
DU-145 prostate
  growth: 103%
K-562 leukemia
  growth: 108%
MALME-3M melanoma
  growth: 93.3%
MDA-MB-231 breast
  growth: 94.6%
RXF 393 renal
  growth: 114%
SF-268 CNS
  growth: 86%
SF-295 CNS
  growth: 97.7%
SF-539 CNS
  growth: 97.4%
UACC-257 melanoma
  growth: 116%
M14 melanoma
  growth: 92.4%
HCT-15 colon
  growth: 103%
HT29 colon
  growth: 86.9%
SNB-75 CNS
  growth: 74%
SNB-19 CNS
  growth: 99%
U251 CNS
  growth: 102%
PC-3 prostate
  growth: 107%
SK-MEL-5 melanoma
  growth: 107%
UACC-62 melanoma
  growth: 91.8%
LOX IMVI melanoma
  growth: 93.9%
SK-MEL-28 melanoma
  growth: 88.3%

## Cc1nc2sc(C(=O)Nc3ccccc3)c(N)c2cc1C(C)O (stereo not given)
DU-145 prostate
  growth: 18.3%
K-562 leukemia
  growth: 16.3%
MALME-3M melanoma
  growth: 64.2%
MDA-MB-231 breast
  growth: 51.4%
RXF 393 renal
  growth: 12.7%
SF-268 CNS
  growth: 53.4%
SF-295 CNS
  growth: 21.9%
SF-539 CNS
  growth: 6.49% (active)
UACC-257 melanoma
  growth: 64%
M14 melanoma
  growth: 16.2%
HCT-15 colon
  growth: 27.8%
HT29 colon
  growth: 1.95% (active)
SNB-75 CNS
  growth: 30.9%
SNB-19 CNS
  growth: 24.3%
U251 CNS
  growth: 21.7%
PC-3 prostate
  growth: 21.5%
SK-MEL-5 melanoma
  growth: 26.5%
UACC-62 melanoma
  growth: 29.5%
LOX IMVI melanoma
  growth: 47.5%
SK-MEL-28 melanoma
  growth: 55.8%

## O=S(=O)(Nc1nccs1)c1ccc(Nc2nc(-c3ccncc3)cs2)cc1
DU-145 prostate
  growth: 106%
K-562 leukemia
  growth: 109%
MALME-3M melanoma
  growth: 113%
MDA-MB-231 breast
  growth: 105%
RXF 393 renal
  growth: 110%
SF-268 CNS
  growth: 107%
SF-295 CNS
  growth: 120%
SF-539 CNS
  growth: 88.2%
UACC-257 melanoma
  growth: 109%
M14 melanoma
  growth: 103%
HCT-15 colon
  growth: 103%
HT29 colon
  growth: 120%
SNB-75 CNS
  growth: 84.7%
SNB-19 CNS
  growth: 101%
U251 CNS
  growth: 95.2%
PC-3 prostate
  growth: 96.8%
SK-MEL-5 melanoma
  growth: 107%
UACC-62 melanoma
  growth: 94.7%
LOX IMVI melanoma
  growth: 95.8%
SK-MEL-28 melanoma
  growth: 109%

## Cc1[nH]c2ncnc(Oc3ccc(NC(=O)Nc4ccc(Cl)c(C(F)(F)F)c4)cc3)c2c1C
DU-145 prostate
  growth: 66.4%
K-562 leukemia
  growth: 26.6%
MALME-3M melanoma
  growth: 61.6%
MDA-MB-231 breast
  growth: 44.6%
RXF 393 renal
  growth: 74.3%
SF-268 CNS
  growth: 53%
SF-295 CNS
  growth: 62.4%
SF-539 CNS
  growth: 56%
UACC-257 melanoma
  growth: 64.2%
M14 melanoma
  growth: 52.1%
HCT-15 colon
  growth: 48.3%
HT29 colon
  growth: 50.2%
SNB-75 CNS
  growth: 88.1%
SNB-19 CNS
  growth: 73.4%
U251 CNS
  growth: 52.5%
PC-3 prostate
  growth: 35%
SK-MEL-5 melanoma
  growth: 65.9%
UACC-62 melanoma
  growth: 55.8%
LOX IMVI melanoma
  growth: 43.4%
SK-MEL-28 melanoma
  growth: 59.7%
